Measured values reported in PubChem BioAssay AID1963315 (National Center for Advancing Translational Sciences (NCATS), 2024).
Records with an inconclusive call do not appear. Values without a mark were called inactive. The source made the active and inactive calls. The call rests on the fitted dose curve.

These compounds were tested against Tyrosine-protein kinase ABL1 (Homo sapiens) (UniProt P00519) (assay: ABL1 kinase (ABL1-N-HiBiT) SDR gain of signal screen). Conditions: Purified ABL1-N-HiBiT enzyme, Nano-Glo HiBiT luminescence, 30 min compound incubation; series mostly up to 32.9 µM; activity change, gain of signal: at the top concentration.
Chain of Tyrosine-protein kinase ABL1 (Homo sapiens) (P00519 whole entry, looked up): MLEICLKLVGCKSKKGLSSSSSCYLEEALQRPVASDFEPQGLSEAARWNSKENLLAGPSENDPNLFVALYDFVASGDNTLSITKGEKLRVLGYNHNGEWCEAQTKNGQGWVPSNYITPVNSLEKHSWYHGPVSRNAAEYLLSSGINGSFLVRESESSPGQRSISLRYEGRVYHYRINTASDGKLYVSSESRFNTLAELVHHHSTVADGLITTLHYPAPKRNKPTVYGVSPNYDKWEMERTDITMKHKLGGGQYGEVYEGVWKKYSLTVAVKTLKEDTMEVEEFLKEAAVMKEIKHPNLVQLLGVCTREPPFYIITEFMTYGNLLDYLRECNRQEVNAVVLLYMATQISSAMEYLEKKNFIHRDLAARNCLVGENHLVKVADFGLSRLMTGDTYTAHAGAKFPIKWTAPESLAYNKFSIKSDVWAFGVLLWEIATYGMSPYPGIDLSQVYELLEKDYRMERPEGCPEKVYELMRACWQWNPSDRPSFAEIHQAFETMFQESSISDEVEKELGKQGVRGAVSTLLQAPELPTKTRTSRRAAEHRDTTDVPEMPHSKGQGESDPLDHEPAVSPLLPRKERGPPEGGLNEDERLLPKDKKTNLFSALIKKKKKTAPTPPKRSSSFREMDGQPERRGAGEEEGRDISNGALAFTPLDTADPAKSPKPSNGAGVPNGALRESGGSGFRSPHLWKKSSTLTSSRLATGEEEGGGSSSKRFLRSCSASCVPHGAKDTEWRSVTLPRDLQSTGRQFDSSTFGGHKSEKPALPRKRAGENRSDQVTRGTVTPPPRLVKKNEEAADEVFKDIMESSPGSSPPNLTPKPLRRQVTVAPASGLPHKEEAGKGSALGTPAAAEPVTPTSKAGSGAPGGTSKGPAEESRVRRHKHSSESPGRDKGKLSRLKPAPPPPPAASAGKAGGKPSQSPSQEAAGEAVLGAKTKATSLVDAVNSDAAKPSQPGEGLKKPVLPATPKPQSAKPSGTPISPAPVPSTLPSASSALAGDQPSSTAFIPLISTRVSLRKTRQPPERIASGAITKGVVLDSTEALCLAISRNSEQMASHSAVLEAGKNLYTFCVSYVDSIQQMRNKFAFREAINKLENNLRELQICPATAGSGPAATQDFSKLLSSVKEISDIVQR
From the text: National Center for Advancing Translational Sciences (NCATS),
National Institute of Health (NIH), Maryland
Discovery and optimization of novel protein-binding ligands underlies many of the methods and applications of biology, drug discovery, clinical diagnostics, and environmental toxicology. Assays for detecting the interaction of, for example, a molecule with a macromolecular target also referred to here as the target of interest (TOI) is dependent on a compatible output technology. Depending on the nature and knowledge surrounding the TOI, whether a receptor, enzyme, regulatory subunit or scaffold, or a sequence-defined nucleic acid folded into a complex tertiary structure, assay strategies can vary widely.
Here we exploit ligand-biased changes in the structural dynamics of the target protein to control reporter alpha complementation allowing a non-competitive, non-functional, non-separation measure of ligand-target interaction.
Secondly, we show the specificity and sensitivity of the SDR for the Abelson tyrosine kinase (ABL1) compared to the serine/threonine protein kinase A, using an enriched chemical library of 128 compounds selected, in part, for activity annotated with ABL1 kinase activity using the Pharos database (3).
(1) A. S. Dixon et al., NanoLuc Complementation Reporter Optimized for Accurate Measurement of Protein Interactions in Cells. ACS Chem Biol 11, 400-408 (2016).
Chemistry & Biology, 19, 1060 - 1072 (2012).
(3) K. J. Kelleher et al., Pharos 2023: an integrated resource for the understudied human proteome. Nucleic Acids Res 51, D1405-D1416 (2023).
PROTOCOL TABLE (as described by Inglese J, Shamu CE and Guy RK. 2007)
SEQUENCE No. (e.g., 1, 2, 3, etc.); […] (e.g., C. elegans, Compounds, Incubation, Read, etc.); VALUE and DESCRIPTION.
1. Reagent. Dispense 4 uL ABL1-N-HiBiT enzyme per well at a final enzyme concentration of 10 nM in buffer without ATP (SDR assay) into columns 2-48 of four replicate Greiner 1536-well white, solid bottom high base, medium plates per assay. Dispense respective buffer without enzyme at 4 uL/well in column 1 of assay plates using BioRaptr 2.
2. Compounds. Library compounds added at 23 nL/well by pin transfer. DMSO neutral control and imatinib positive control added at 25 nL/well, transfer by Mosquito dispenser.
3. Incubation. Incubate enzyme and compounds at room temperature for 30 min, protected from light.
4. Reagent. (SDR assay) Add 3 uL/well of Nano-Glo HiBiT reagent (Promega) to assay plates with or without ATP.
5. Incubation. (SDR assay) Incubate enzyme solution and HiBiT reagent at room temperature for 10 min, protect from light.
6. Detector. (SDR assay) Luminescence measured using CCD-based camera (ViewLux) with settings as follows: Exposure, 1 sec; Gain, High; Speed, Slow; Binning, 2X.
Inglese J, Shamu CE and Guy RK, Reporting data from high throughput screening of small molecule libraries, Nature Chemical Biology, 2007, 3(8): 438-441. doi.org/10.1038/nchembio0807-438.
In the case of N#Cc1cn([C@@H]2O[C@H](CO)[C@H](O)[C@@H]2O)c2ncnc(N)c12, the Potency is reported as 6.05 µM (active). For Cc1[nH]nc2ccc(-c3cncc(OC[C@@H](N)Cc4c[nH]c5ccccc45)c3)cc12, the “activity change, gain of signal” value was -23%. For CCNC(=O)C[C@@H]1N=C(c2ccc(Cl)cc2)c2cc(OC)ccc2-n2c(C)nnc21, the “activity change, gain of signal” value was 7.17%. In the case of C/C(O)=C(\C#N)C(=O)Nc1cc(Br)ccc1Br, the “activity change, gain of signal” value is reported as -83.3%. With O=C(NCCCNc1nc(Nc2ccc(N3CCOCC3)cc2)ncc1C1CC1)C1CCC1 the “activity change, gain of signal” value was -15.7%. With O=[N+]([O-])O[C@H]1CO[C@H]2[C@@H]1OC[C@H]2O[N+](=O)[O-] the “activity change, gain of signal” value was 8.76%.
